Lassa entry inh – qHTS for Inhibitors of binding or entry into cells for Lassa Virus. Lassa virus pseudotype entry inhibition, cell reporter. Potency, µM (titrated, usually from 37.9 µM), without a hit: top-dose activity change, negative = inhibition, actives largely listed as inhibitors. hit rate 1.2% among 300,000; calls by dose curve; tested in HEK293 cells; also: potency is read from the fitted curve at half-maximal effect; % is scaled to controls: 0 for no effect and ±100 for the full control effect; nearly all actives have a fitted effect of over 50% in size
Shiga inhibitor – A qHTS for Small Molecule Inhibitors of Shiga Toxin. Vero cells, Shiga toxin protein synthesis inhibition reporter. inhibition, % at 38.7 µM. hit rate 9.2% among 290,000. AID 2315, 2010; in the data active = inhibition mostly above about 28%, no sharp cut-off; inactive = mostly below about 43%; also: 0% is about no effect
MARV entry inh – qHTS for inhibitors of binding or entry into cells for Marburg Virus; hit rate 1.8% among 300,000; Potency, µM (doses to about 37.8 µM), without a hit: at the top dose activity change, negative = inhibition, hits mostly inhibitors; Marburg virus pseudotyped entry inhibition, cell reporter; calls by dose curve; tested in HEK293 cells; also: potency is read from the fitted curve at half-maximal effect; % is scaled to controls: 0 for no effect and ±100 for the full control effect
CHX counter – Cycloheximide Counterscreen for Small Molecule Inhibitors of Shiga Toxin; cell reporter, cycloheximide protein synthesis inhibition counterscreen; max response, %; hit rate 12% among 300,000; AID 2314, 2010; in the data active = max response mostly above about 13%, no sharp cut-off; inactive = mostly below about 14%; also: read at 38.3 µM for the half of the compounds with a filed dose; 0% is about no effect
AMA1-RON2 inh – qHTS for Inhibitors of AMA1-RON; Towards Development of Antimalarial Drug Lead: Primary Screen | Plasmodium falciparum AMA1 (3D7) - RON2 peptide interaction | AlphaScreen AMA1-biotinylated RON2 peptide binding | Potency, µM (doses to about 58.2 µM), inactives show at the highest dose activity change, negative = inhibition, most hits filed as inhibitors | hit rate 0.2% among 360,000; active = well fitted inhibition curve with a large enough effect; inconclusive = small, poorly fitted or top-dose-only effect; inactive = no such curve, though single readings can be large or run the other way;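 also: potency is read from the fitted curve at half-maximal effect; 0% = vehicle wells and -100% = peptide control; nearly all actives have a fitted effect of over 45% in size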
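AMA1 (3D7) with his tag at 25 nM final met compounds first, then biotinylated RON2 peptide at 25 nM; detection used donor plus acceptor beads, 10 µg/mL apiece, read by AlphaScreen after 30 min at room temperature.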
* marks the source's active call; other numbers are inactive results; [ ] = dose if it differs, or a comment. The sample as a whole holds a higher share of hits than the screen did.

How did Nc1nc(N)nc(-c2ccccc2O)n1 do in these assays?
Lassa entry inh: 10%; Shiga inhibitor: 47*; MARV entry inh: inconclusive; CHX counter: 31; AMA1-RON2 inh: 3%

Results for C/C(=N/Nc1ccc([N+](=O)[O-])cc1)c1c[nH]c2ccccc12 ?
Shiga inhibitor: 34*; CHX counter: 27*; AMA1-RON2 inh: -26%

How did Cc1cc(Cl)ccc1NC(=O)C1CCN(S(=O)(=O)c2ccc3[nH]c(=O)ccc3c2)CC1 do in these assays?
Lassa entry inh: 18%[46.1 µM]

What do the screens show for `CC(=O)OCC(=O)Nc1ccc(N=Nc2ccccc2)cc1`?
Lassa entry inh: inconclusive; Shiga inhibitor: 76; MARV entry inh: -28%; CHX counter: 38*; AMA1-RON2 inh: -28%

How did CCN1C(=O)S/C(=C\c2ccc(N3CCOCC3)cc2C)C1=O do in these assays?
Lassa entry inh: inconclusive; Shiga inhibitor: 133*; MARV entry inh: inconclusive; CHX counter: 27*; AMA1-RON2 inh: 6%

Results for O=c1c2ccccc2nc(SCc2cn3ccsc3n2)n1-c1ccccc1 ?
Lassa entry inh: inconclusive; Shiga inhibitor: -4; MARV entry inh: -9%[46.1 µM]; CHX counter: 0; AMA1-RON2 inh: -9%

How did COC(=O)c1ccccc1S(=O)(=O)Oc1ccc(-c2ccc(C(=O)O)cc2)cc1 do in these assays?
Shiga inhibitor: 1; MARV entry inh: -5%[46.1 µM]; CHX counter: 4; AMA1-RON2 inh: -1%

How did O=C(N/N=C/c1cc2c(cc1Br)OCO2)c1cccnc1 do in these assays?
Shiga inhibitor: 31; CHX counter: 14; AMA1-RON2 inh: 19%

Results for Cc1ccc(/C(O)=C2\C(=O)C(=O)N(Cc3cccnc3)C2c2ccccc2[N+](=O)[O-])cc1 (stereo not drawn) ?
Lassa entry inh: 17%; Shiga inhibitor: 83*; MARV entry inh: inconclusive; CHX counter: 37*; AMA1-RON2 inh: -18%

How did Cc1cccc(CC(C)NC(=O)c2cc(COc3ccc(F)cc3F)on2)n1 (stereo not drawn) do in these assays?
Shiga inhibitor: 45*; CHX counter: 49*; AMA1-RON2 inh: 3%

Results for O=C(CC1SC(=Nc2cccc3ccccc23)N(Cc2ccccn2)C1=O)Nc1ccccc1Br (stereo not drawn) ?
Lassa entry inh: inconclusive; Shiga inhibitor: 2; MARV entry inh: inconclusive; CHX counter: -3; AMA1-RON2 inh: -1%

How did Cc1ccccc1Oc1nc2c(C)cccn2c(=O)c1/C=C(\C#N)C(=O)NC1CCS(=O)(=O)C1 (stereo not drawn) do in these assays?
Lassa entry inh: 13µM*; Shiga inhibitor: 9; MARV entry inh: inconclusive; CHX counter: -1; AMA1-RON2 inh: -1%

Results for COc1ccc(NC(=O)CS(=O)(=O)c2ccccc2Cl)cc1 ?
Lassa entry inh: 10%[46.1 µM]; Shiga inhibitor: 29; MARV entry inh: 16%[46.1 µM]; CHX counter: 16*; AMA1-RON2 inh: 64%

What do the screens show for `O=C(N/N=C/c1ccc([N+](=O)[O-])o1)c1ccncc1`?
Lassa entry inh: inconclusive; Shiga inhibitor: 5; MARV entry inh: -23%[46.1 µM]; CHX counter: 8; AMA1-RON2 inh: -9%

How did CCOC(=O)N1CCC(Nc2ncnc3c2cnn3-c2ccc(Cl)cc2)CC1 do in these assays?
Lassa entry inh: 13%; Shiga inhibitor: 120*; MARV entry inh: inconclusive; CHX counter: 54*; AMA1-RON2 inh: 33%

How did CCc1ccc(NC(=S)N2CCCCCCC2)cc1 do in these assays?
Lassa entry inh: -2%; Shiga inhibitor: 68*; MARV entry inh: 5%[46.1 µM]; CHX counter: 56*; AMA1-RON2 inh: -19%

How did Cc1oc(-c2ccccc2F)nc1CS(=O)CC(=O)NC(C)C (stereo not drawn) do in these assays?
Lassa entry inh: 9%[46.1 µM]; MARV entry inh: inconclusive

What do the screens show for `CCn1c(/C=C/c2ccccc2F)nc2ccccc2c1=O`?
Lassa entry inh: inconclusive; Shiga inhibitor: 12; MARV entry inh: -18%; CHX counter: 18*; AMA1-RON2 inh: -10%

What do the screens show for `COc1ccc(/C(C)=N/NC(=O)c2ccccc2OCc2ccccc2)c(OC)c1`?
Lassa entry inh: 8%; Shiga inhibitor: 165*; MARV entry inh: inconclusive; CHX counter: 33*; AMA1-RON2 inh: 24%

What do the screens show for `CN(C)C=Nc1ncc2c3ccccc3n(Cc3ccccc3)c2c1C#N`?
Lassa entry inh: -2%; Shiga inhibitor: 23; MARV entry inh: 3%; CHX counter: 7; AMA1-RON2 inh: -7%

Results for NC1=NCC(O)=C1c1nc2ccccc2[nH]1 ?
Lassa entry inh: 8%; Shiga inhibitor: 14; MARV entry inh: 7%; CHX counter: 1; AMA1-RON2 inh: 82%

Results for COc1cccc(C(=O)NC2CCNCC2)c1 ?
Shiga inhibitor: -9; CHX counter: -2; AMA1-RON2 inh: 14%

Results for Cn1c(-c2ccc(-c3ccccc3)cc2)c[nH]c1=S ?
Lassa entry inh: inconclusive; Shiga inhibitor: 69*; MARV entry inh: inconclusive; CHX counter: 31*; AMA1-RON2 inh: 48%

What do the screens show for `COC(=O)/C(C#N)=C/c1c[nH]c2ccccc12`?
Lassa entry inh: 13%[46.1 µM]; Shiga inhibitor: 103*; MARV entry inh: inconclusive; CHX counter: 37*; AMA1-RON2 inh: inconclusive

Results for CC(C)Oc1ccc(C(=O)Nc2cc(S(=O)(=O)N3CCOCC3)ccc2N2CCOCC2)cc1 ?
Lassa entry inh: 13µM*; MARV entry inh: inconclusive; AMA1-RON2 inh: 3%

How did Cc1cccc(NC(=O)NNC(=O)c2cc3ccccc3cc2O)c1C do in these assays?
Lassa entry inh: 0%; Shiga inhibitor: -2; MARV entry inh: 7%[46.1 µM]; CHX counter: 5; AMA1-RON2 inh: 44%

Results for Cc1cc(C)n2nc(-c3cccnc3)nc2n1 ?
Lassa entry inh: 2%; Shiga inhibitor: 3; MARV entry inh: 8%; CHX counter: 2; AMA1-RON2 inh: 1%

How did O=C(CCl)Nc1ccc2c(c1)OCO2 do in these assays?
Lassa entry inh: inconclusive; Shiga inhibitor: 26; MARV entry inh: inconclusive; CHX counter: 34*; AMA1-RON2 inh: -1%

Results for CC1CN(CCCCOc2cccc(Oc3ccccc3)c2)CC(C)O1 (stereo not drawn) ?
Lassa entry inh: inconclusive; Shiga inhibitor: -6; MARV entry inh: inconclusive; CHX counter: 7; AMA1-RON2 inh: -10%

What do the screens show for `Cc1noc(C(=O)Nc2ccc(C#N)cc2)c1Cl`?
Lassa entry inh: 1%[46.1 µM]; Shiga inhibitor: 34; MARV entry inh: 22%[46.1 µM]; CHX counter: -1; AMA1-RON2 inh: -3%

How did Cc1cc(Br)ccc1OCC(=O)NC1CCCC1 do in these assays?
Shiga inhibitor: 52*; CHX counter: 35*; AMA1-RON2 inh: -6%

Results for CCOC(=O)NC(=O)COC(=O)CCCSc1nc2ccccc2s1 ?
Lassa entry inh: -30%; Shiga inhibitor: 13; MARV entry inh: -28%[46.1 µM]; CHX counter: 2; AMA1-RON2 inh: 8%

Results for CC1(C(=O)NCc2cccs2)CCN1CCc1ccccc1 (stereo not drawn) ?
AMA1-RON2 inh: -4%

What do the screens show for `O=C(NNC(=S)NC1CCCCC1)c1ccc2c(c1)OCO2`?
Lassa entry inh: 20%; Shiga inhibitor: -4; MARV entry inh: 1%; CHX counter: -2; AMA1-RON2 inh: 34%

What do the screens show for `COc1ccccc1N1C(=O)NC(=O)/C(=C/c2ccc3c4c(cccc24)CC3)C1=O`?
Lassa entry inh: -1%; Shiga inhibitor: 33; MARV entry inh: 7%; CHX counter: 17*; AMA1-RON2 inh: -20%

Bioassay records as filed in PubChem.
